# Assay results from PubChem BioAssay (EPA / NIEHS).
# Activity calls are given as the source filed them. The calls were made as follows: active = hit-call score of the fitted dose curve at least 0.9, where 1 is the maximum; inactive = score below 0.9.
# Read-out: Fatty acid synthase (Homo sapiens) (UniProt P49327)
# Assay: LTEA_HepaRG_FASN: Life Technologies and Expression Analysis (LTEA) Assay for Fatty Acid Synthase (FASN) using HepaRG (AID 2283448)
# Settings: mRNA level, 48 h; actives raise or lower the signal
# Experimental: LTEA_HepaRG is a cell based, multiplexed-readout assay that uses HepaRG, a human liver cell line, with measurements taken at 48 hours after chemical dosing on a 96-well plate.LTEA_HepaRG_FASN is one of 102 assay component(s) measured in the LTEA HepaRG cell culture assay. It is a marker of Steatosis.Data from the assay component LTEA_HepaRG_FASN was analyzed into 1 endpoint. This assay endpoint, LTEA_HepaRG_FASN, was analyzed with bidirectional fitting relative to DMSO as the negative control and baseline of activity. Using a type of inducible reporter, measures of mRNA induction for gain or loss-of-signal activity can be used to understand regulation of transcription factor activity. To generalize the intended target to other relatable targets, this assay endpoint is annotated to the lyase intended target family, where the subfamily is fatty acid synthase.
# A total of 1060 chemcials from the ToxCast library were tested in eight-point concentration-response experiments. Cell culture and cytotoxicity assays were conducted at Thermo Fisher Scientific's Custom Services facility (Madison, WI). A single lot of human HepaRG cells (Thermo Fisher Scientific, Frederick, MD) was used for the cell culture experiments. 96-well format collagen type I coated plates of human HepaRG cells were prepared using established methods. Briefly, cryopreserved HepaRG cells were thawed, plated at a density of approximately 100,000 cells/well in HepaRG Thaw, Plate, and General Purpose media (HPRG770, Thermo Fisher Scientific), and incubated for 48 hours. 0.5% DMSO was selected as vehicle control to balance the requisite need of DMSO in HepaRG cultures to maintain differentiation (for example, baseline metabolism, proportions of hepatocytes vs. cholangiocytes), while enabling further hepatic receptor pathway activation (for example, PXR and CAR) in response to chemical exposure. 48 hours after plating, the culture medium was replaced with HepaRG Serum-Free Incudtion Media. Cells were exposed to each test chemical in duplicate and maintained in CO2 incubators for another 48 hours. Chemical plates were thawed to room temperature and 200x concentrations of treatment groups were prepared. 8-point conentration-reponse curves were made with the highest exposure at 100 uM, followed by half-log dilutions, all in 0.5% DMSO. Each test plate contained variouse controls, induction positive controls (1mM phenobarbital), cytotoxicity positive controls ([…] aflatoxin B1), vehicle controls (0.5% DMSO), and total lysis controls (0.5% DMSO). Cell morphology images were taken using an Essen IncuCyte FLR automated microscope, with six 96-well plates imaged in about 24 minutes. Images were captured and exported and JPEG files. Spent culture media was transfered to black-well plates for the LDH assay, and remaining media was sorted at -80 C for later use. Cells were treated with RLT buffer and frozen until shipped for gene expression analysis. Total RNA was isolated from the cell suspension in 75 uL of Buffer RLT (Qiagen, Germantown, MD 20874) by Quintiles/Expression Analysis (Durham, NC) using a custom isolation procedure. Total RNA from each plate well was transferred to a preamplification plate. Fluidigm's 96.96 Dynamic ArrayTM (Fluidigm, Amsterdam, the Netherlands) technology was used for gene expression analyses by quantitative reverse transcription polymerase chain reaction (qRT-PCR, performed by Quintiles/Expression Analysis, Durham, NC)89. Standard TaqManTM Assays (Applied Biosystems/ThermoFisher Scientific, Foster City, CA) were used to assess the expression of 93 genes selected based on their selectivity and sensitivity to important hepatic receptors known to be modulated by environmental chemicals; importance in human hepatocyte functionality; and hepatotoxicity. […]
# Fatty acid synthase (Homo sapiens), sequence (P49327 whole entry, looked up): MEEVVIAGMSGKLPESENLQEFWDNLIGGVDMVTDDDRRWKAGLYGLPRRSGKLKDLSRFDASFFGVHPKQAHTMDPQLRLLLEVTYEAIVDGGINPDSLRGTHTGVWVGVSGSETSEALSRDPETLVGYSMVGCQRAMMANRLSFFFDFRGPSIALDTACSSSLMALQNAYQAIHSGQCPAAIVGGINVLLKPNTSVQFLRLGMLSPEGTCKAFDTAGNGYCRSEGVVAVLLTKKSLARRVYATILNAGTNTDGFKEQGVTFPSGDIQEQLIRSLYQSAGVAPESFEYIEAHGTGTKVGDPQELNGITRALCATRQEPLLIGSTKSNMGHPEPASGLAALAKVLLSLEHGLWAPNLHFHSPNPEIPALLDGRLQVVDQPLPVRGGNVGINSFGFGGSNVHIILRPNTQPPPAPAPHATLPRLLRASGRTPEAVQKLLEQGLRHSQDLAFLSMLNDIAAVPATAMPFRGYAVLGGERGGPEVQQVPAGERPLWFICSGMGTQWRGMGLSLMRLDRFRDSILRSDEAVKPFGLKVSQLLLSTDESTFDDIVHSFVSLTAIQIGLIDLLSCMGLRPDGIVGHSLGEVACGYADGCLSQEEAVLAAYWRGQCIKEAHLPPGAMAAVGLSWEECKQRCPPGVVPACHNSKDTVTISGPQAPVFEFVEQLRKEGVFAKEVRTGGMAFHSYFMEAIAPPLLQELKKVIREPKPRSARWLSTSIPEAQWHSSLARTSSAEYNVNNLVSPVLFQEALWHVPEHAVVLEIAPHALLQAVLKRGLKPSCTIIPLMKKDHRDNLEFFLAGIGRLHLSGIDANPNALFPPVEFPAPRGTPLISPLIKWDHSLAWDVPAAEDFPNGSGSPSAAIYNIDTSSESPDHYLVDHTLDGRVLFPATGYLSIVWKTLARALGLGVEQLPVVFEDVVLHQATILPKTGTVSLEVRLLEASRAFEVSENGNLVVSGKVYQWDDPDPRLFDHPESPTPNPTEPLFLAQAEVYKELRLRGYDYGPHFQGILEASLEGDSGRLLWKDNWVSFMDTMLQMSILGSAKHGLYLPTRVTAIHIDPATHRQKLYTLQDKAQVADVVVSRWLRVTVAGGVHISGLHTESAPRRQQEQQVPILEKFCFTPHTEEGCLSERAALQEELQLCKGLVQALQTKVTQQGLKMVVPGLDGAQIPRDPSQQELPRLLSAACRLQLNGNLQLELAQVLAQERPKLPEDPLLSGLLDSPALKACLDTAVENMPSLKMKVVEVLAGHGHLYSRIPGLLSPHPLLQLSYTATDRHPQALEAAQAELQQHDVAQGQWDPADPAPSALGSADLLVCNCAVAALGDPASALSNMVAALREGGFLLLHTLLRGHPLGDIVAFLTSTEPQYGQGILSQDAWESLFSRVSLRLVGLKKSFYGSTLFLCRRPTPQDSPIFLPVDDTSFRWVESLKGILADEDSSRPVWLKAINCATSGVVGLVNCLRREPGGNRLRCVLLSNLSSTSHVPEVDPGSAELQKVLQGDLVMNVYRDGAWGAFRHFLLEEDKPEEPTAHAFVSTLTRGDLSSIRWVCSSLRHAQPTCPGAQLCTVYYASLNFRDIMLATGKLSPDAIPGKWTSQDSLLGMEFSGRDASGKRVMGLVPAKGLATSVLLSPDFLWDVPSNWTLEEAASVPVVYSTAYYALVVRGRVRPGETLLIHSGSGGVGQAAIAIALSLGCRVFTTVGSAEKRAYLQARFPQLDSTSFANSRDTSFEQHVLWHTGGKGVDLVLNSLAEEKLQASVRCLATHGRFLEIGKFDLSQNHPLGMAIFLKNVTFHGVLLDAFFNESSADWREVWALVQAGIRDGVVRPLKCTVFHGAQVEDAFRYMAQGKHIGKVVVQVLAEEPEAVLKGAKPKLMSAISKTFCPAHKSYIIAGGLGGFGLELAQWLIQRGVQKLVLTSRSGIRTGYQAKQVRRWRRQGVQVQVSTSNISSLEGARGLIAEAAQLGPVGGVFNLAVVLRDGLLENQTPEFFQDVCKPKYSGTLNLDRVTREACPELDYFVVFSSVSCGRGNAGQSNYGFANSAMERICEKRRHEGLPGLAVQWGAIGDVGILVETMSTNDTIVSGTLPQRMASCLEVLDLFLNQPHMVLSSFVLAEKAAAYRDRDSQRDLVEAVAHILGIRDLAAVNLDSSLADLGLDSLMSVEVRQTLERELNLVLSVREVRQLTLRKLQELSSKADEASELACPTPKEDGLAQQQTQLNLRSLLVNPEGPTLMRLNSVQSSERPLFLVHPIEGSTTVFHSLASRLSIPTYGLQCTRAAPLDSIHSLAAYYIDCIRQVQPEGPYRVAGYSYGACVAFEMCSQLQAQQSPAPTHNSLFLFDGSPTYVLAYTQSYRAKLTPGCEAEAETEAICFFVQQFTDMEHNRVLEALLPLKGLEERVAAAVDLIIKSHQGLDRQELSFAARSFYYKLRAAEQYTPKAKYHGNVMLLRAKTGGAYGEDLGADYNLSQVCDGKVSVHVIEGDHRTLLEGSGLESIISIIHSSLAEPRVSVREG
Structure (SMILES),outcome,AC50
C1CC2OC2CC1C1CO1 (stereo not given),inactive,
Cc1ccc(O)c(C)c1,inactive,
Cc1cccc([N+](=O)[O-])c1,inactive,
CCC(=O)O[C@H]1CC[C@H]2[C@@H]3CCC4=CC(=O)CC[C@]4(C)[C@H]3CC[C@]12C,inactive,
CC(C)(c1ccccc1)c1ccc(O)cc1,inactive,
Cc1ccccc1O,inactive,
O=NN(c1ccccc1)c1ccccc1,inactive,
ClC(Cl)=C(c1ccc(Cl)cc1)c1ccc(Cl)cc1,,50 µM (active)
CCC(C)(c1ccc(O)cc1)c1ccc(O)cc1,,70.5 µM (active)
CC(c1ccc(O)cc1)(c1ccc(O)cc1)c1ccc(O)cc1,,32.1 µM (active)
CCCCCCCCCC[N+](C)(C)CCCCCCCCCC,,42.7 µM (active)
CC#Cc1cc(C)nc(Nc2ccccc2)n1,,1.83 µM (active)
CC(C)C(=O)OCC(C)(C)C(OC(=O)C(C)C)C(C)C (stereo not given),inactive,
c1cc2ccc3cccc4ccc(c1)c2c34,inactive,
NS(=O)(=O)C(F)(F)C(F)(F)C(F)(F)C(F)(F)C(F)(F)C(F)(F)C(F)(F)C(F)(F)F,,12.9 µM (active)
COS(=O)(=O)OC,inactive,
O=S(=O)(O)C(F)(F)C(F)(F)C(F)(F)C(F)(F)F,inactive,
ClC1=C(Cl)[C@]2(Cl)[C@@H]3[C@H]4C[C@H]([C@@H]5O[C@H]45)[C@@H]3[C@@]1(Cl)C2(Cl)Cl,,87.6 µM (active)
O=C(O)C(F)(F)C(F)(F)C(F)(F)C(F)(F)C(F)(F)C(F)(F)C(F)(F)C(F)(F)C(F)(F)F,,31.1 µM (active)
CC(C)(O)C(=O)Nc1ccc([N+](=O)[O-])c(C(F)(F)F)c1,inactive,

Structure (SMILES),outcome,AC50
c1ccc(-c2ccccc2)cc1,inactive,
Oc1c(Cl)c(Cl)c(Cl)c(Cl)c1Cl,,1.87 µM (active)
O=C(NC(=O)c1cc(F)c(F)cc1Cl)Nc1cc(F)ccc1N1CCC(C(=O)O)CC1,inactive,
COc1ccc(O)c(C(C)(C)C)c1,inactive,
O=C(O)C(F)(F)C(F)(F)C(F)(F)C(F)(F)C(F)(F)C(F)(F)C(F)(F)C(F)(F)F,,94.2 µM (active)
C[C@]12CCC(=O)C=C1CC[C@@H]1[C@@H]2CC[C@]2(C)C(=O)CC[C@@H]12,,82.7 µM (active)
CCOP(=S)(OCC)SCSC(C)(C)C,inactive,
Nc1ccc(-c2ccc(N)cc2)cc1,inactive,
Clc1ccc(C(c2ccccc2Cl)C(Cl)(Cl)Cl)cc1 (stereo not given),,50 µM (active)
CCCCCCCCCc1ccc(O)cc1,inactive,
ClC1=C(Cl)[C@]2(Cl)[C@@H]3[C@@H](Cl)[C@H]4O[C@H]4[C@@H]3C1(Cl)C2(Cl)Cl,inactive,
CCC(C)(CC)c1cc(NC(=O)c2c(OC)cccc2OC)on1,,33.8 µM (active)
Cc1cc2c3c(c1)C(c1ccccc1)=N[C@@H](NC(=O)c1ccncc1)C(=O)N3CC2,,50 µM (active)
Nn1cnnc1,inactive,
Cc1cc(O)ccc1Cl,inactive,
CN(C)c1nc(=O)n(C2CCCCC2)c(=O)n1C,inactive,
CN(C)CCO,inactive,
N#Cc1ccc(N(CC(N)=O)CC(F)(F)F)cc1C(F)(F)F,inactive,
CCCCCCOC(=O)c1ccccc1C(=O)OCCCCCC,inactive,
Oc1ccc(C(c2ccc(O)cc2)(C(F)(F)F)C(F)(F)F)cc1,,90.7 µM (active)
